In PubChem BioAssay AID651956 (Broad Institute, 2012):
Potency and affinity values are given separately. Records with an inconclusive call do not appear.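 Rule for the calls: active = in every test run, a fitted half-maximal concentration for signal decrease at or below twice the highest tested concentration; inconclusive = runs disagree, flat 30 to 70% decrease, or poor fit; inactive = the rest.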

Test: miR-122 activators in hepatoma reporter cells, dose response, cell-based, Huh7 psiCHECK-miR122, Renilla luciferase, cherry-picked (AID 651956);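 note: Renilla luciferase from a miR-122 sensor reporter so lower signal means miR-122 activation; 0% = median neutral control wells and -100% = median positive control wells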
Details: 48 h; series mostly up to 35 µM; activity change, negative = signal decrease: at the top concentration

Activity change, negative = signal decrease, inactive:
Cc1ccc(-c2nnn(CC(=O)N(CC(=O)NCC3CCCO3)c3ccccc3)n2)o1 (centres undefined) -15.9%
CNC(=O)C[C@H]1CC[C@H]2[C@H](COc3ccc(NC(=O)c4cccc(OC)c4)cc3C(=O)N2C)O1 16.2%
Cc1cc(C)cc(NC(=O)c2ccc(CSc3nnc(C)s3)cc2)c1 -31.2%
CNc1nc(NCC2CCCCC2)c2sccc2n1 -42%
CCNC(=O)C[C@@H]1CC[C@H]2[C@@H](COc3ccc(NC(=O)Nc4ccc(F)cc4)cc3C(=O)N2C)O1 309%
COc1ccc(OC)c(Nc2cc(C)nc3ccc(C)cc23)c1 -95.2%
CCCNC(=O)N1[C@H](CO)[C@@H](c2ccccc2)[C@H]1CNC(=O)c1ccccc1 -30.3%
Cc1cc(C(=O)Nc2ccc3c(c2)C(=O)N(C)[C@H]2CC[C@H](CC(=O)N[C@H](C)c4ccccc4)O[C@H]2CO3)no1 77.8%
Cc1cccc(NC(=O)Nc2ccc3c(c2)C(=O)N(C)[C@H]2CC[C@@H](CC(=O)NCc4ccccc4Cl)O[C@H]2CO3)c1 4.52%
CC(C)NC(=O)N1C[C@@H]2[C@H](c3ccccc31)[C@H](CO)N2Cc1ccccc1 -18.9% [at 30 µM]
CCNC(=O)CCC(=O)Nc1cc(Cl)ccc1C -22.6%
CC(=O)Nc1ccc2c(c1)C(=O)N(C)[C@H]1CC[C@H](CC(=O)Nc3ccccc3Cl)O[C@@H]1CO2 152%
Cc1cc(C)c2c(c1)/C(=C/C(=O)c1ccc(Br)s1)C(=O)N2 120%
C/C=C/c1ccc([C@H]2[C@@H](CO)N(C(=O)C3CC3)[C@H]2CN(C)C(=O)CC2CC2)cc1 0%
CNC[C@H]1Oc2cc(C#CC3CCCC3)ccc2S(=O)(=O)N([C@H](C)CO)C[C@H]1C -91.6%
CCN(C[C@H]1N[C@H](CO)[C@H]1c1ccc(-c2ccc(F)cc2)cc1)C(=O)COC -25.8%
COc1ccc(-c2oc3ncnc(NCCCN4CCOCC4)c3c2-c2ccc(OC)cc2)cc1 -8.77%
CCCC(=O)Nc1ccc2c(c1)C(=O)N(C)[C@@H]1CC[C@H](CC(=O)NCCOC)O[C@H]1CO2 57.9%
CC(C)CC#Cc1ccc([C@H]2[C@@H](CO)N3CCCCN(S(=O)(=O)Cc4ccccc4)C[C@H]23)cc1 -137%
COc1ccc(CN2CCOC2=O)cc1OC 60.2%
CCCNC(=O)C[C@@H]1CC[C@@H]2[C@H](COc3ccc(NC(=O)Nc4ccccc4F)cc3C(=O)N2C)O1 -38.3%
COCC(=O)N1[C@H](CO)[C@H]2c3ccccc3N(C(=O)c3ccccc3F)C[C@H]21 -11%
CCC(=O)N1[C@@H](CO)[C@H](c2ccccc2)[C@@H]1CN(C(C)C)S(C)(=O)=O 182%
Cc1noc(C)c1NC(=O)Nc1ccc2c(c1)C(=O)N(C)[C@@H]1CC[C@H](CC(=O)N[C@H]3CCN(Cc4ccccc4)C3)O[C@H]1CO2 231%
C/C=C/c1ccc([C@H]2[C@@H](CO)N[C@@H]2CN(C(=O)c2ccccc2F)C(C)C)cc1 179%
CCCNC(=O)C[C@@H]1CC[C@@H]2[C@@H](COc3ccc(NC(=O)c4ccc(C(F)(F)F)cc4)cc3C(=O)N2C)O1 -48.5%
CN1C(=O)c2cc(NC(=O)c3cccs3)ccc2OC[C@@H]2O[C@@H](CC(=O)NCCN3CCCCC3)CC[C@H]21 120%
COc1cccc(CNC(=O)C[C@@H]2CC[C@@H]3[C@@H](COc4ccc(NC(C)=O)cc4C(=O)N3C)O2)c1 11.7%
COc1cccc(NC(=O)Nc2ccc3c(c2)C(=O)N(C)[C@@H]2CC[C@H](CC(=O)O)O[C@H]2CO3)c1 -9.26%
Cc1cc(CN(C)C(=O)c2cc(COc3ccc4ncccc4c3)on2)on1 -27.4%
Cc1cc(C)cc(Oc2ccc(NC(=O)C3CC=CCC3C(=O)O)cc2)c1 (centres undefined) -23.7%
CC(C)C(=O)Nc1ccc2c(c1)C(=O)N(C)[C@H]1CC[C@H](CC(=O)Nc3cccc(F)c3)O[C@@H]1CO2 -23.6%
CCOc1cc(C(=O)NC(C)COC)cc(OCC)c1OCC (centres undefined) -21.1%
Cc1cc(C(=O)Nc2cccc(O)c2)co1 -6.99%
Cc1nc(C)c(C(=O)Nc2ccc(Oc3ccccc3)cc2)o1 -16.7%
CC(C)c1ccc(CNC(=O)CSCC(=O)Nc2ccc3ccccc3c2)cc1 -18.8%
O=C(NCCCN1CCCC1)c1ccc(CSCc2cccc(Cl)c2)o1 5.27%
C=CCNC(=S)NNC(=O)c1cccn(Cc2ccc(Cl)c(Cl)c2)c1=O -25.4%
COc1cccc(CNC(=O)C[C@@H]2CC[C@H]3[C@H](COc4ccc(NC(C)=O)cc4C(=O)N3C)O2)c1 215%
